The text below walks through data of PubChem BioAssay AID1241 (SRMLSC, 2008).

SMILES strings stand for the structures. About 840 (70%) of roughly 1,200 compounds were called active. So high a share suggests a set chosen from earlier hits. These entries were drawn from the full list. Results with a measured potency or affinity are listed apart. A number with no mark means an inactive call. The rule behind the calls is not given here.

The assay can be described thus: compounds inducing NF-kB luciferase expression – cell-based, SH-SY5Y, dose response (AID 1241). The following applies: SH-SY5Y NF-kB promoter luciferase reporter; series mostly up to 30 µM. In general terms: In a reporter assay the amount or activity of a reporter protein is the signal.
On to `COc1ccc(-c2cc(-c3ccccc3)c(C#N)c(S(C)(=O)=O)n2)cc1`, for which the fold induction over control entry was “inactive”.

As for `CC1=CN2C(=N)/C(=C/c3ccco3)C(=O)N=C2S1`, the fold induction over control entry was “inactive”.

For the compound `Cc1cc(NC2CCCCC2)n2c(n1)nc1ccccc12`, the fold induction over control result was “inactive”.

In the case of `Cc1cccc(-c2c(O)cc(=O)[nH]c2Cl)c1`, the fold induction over control result was “inactive”.

With `CC(C)Oc1ccc2c(=O)c(-c3ccccc3)coc2c1`, the fold induction over control entry was “inactive”.

With `CCOc1cc(/C=C2/NC(=O)N(Cc3ccccc3F)C2=O)ccc1O`, the fold induction over control result is “inactive”.

As to `Cc1cc(C)nc(Sc2nc(C)nc3c2oc2ccccc23)n1`, the fold induction over control result is “inactive”.

Turning to `COC(=O)C1C(=O)/C(=C/N(C)C)C(=O)CC1(C)C` (configuration not stated), the fold induction over control result was “inactive”.

`Clc1ccc(-c2cc(CSc3ccccc3)on2)cc1`: the fold induction over control result was “inactive”.

Regarding `O=C(NCCN1CCOCC1)c1cc(-c2cccs2)on1`, the fold induction over control entry was “inactive”.

Turning to `O=C1N/C(=C/c2ccc(N3CCOCC3)o2)C(=O)N1c1ccccc1`, the fold induction over control result is “inactive”.

For the compound `COc1ccc(/C=N/n2c(-c3cccs3)n[nH]c2=S)cc1`, the fold induction over control result was “inactive”.

For `CCOc1ccc(C2=NNC(c3cccs3)=Nc3ccc(OC)cc32)cc1`, the fold induction over control result is “inactive”.

For `COc1ccc(/C=N/Nc2ccc([N+](=O)[O-])cc2S(=O)(=O)N2CCN(C)CC2)cc1`, the fold induction over control result is “inactive”.

With `COc1ccc(/C=N/NC(=O)COc2ccccc2-c2ccccc2)cc1`, the fold induction over control entry is “inactive”.

Turning to `COC(=O)N/N=C(/c1ccccc1)C1CCCCC1`, the fold induction over control entry is “inactive”.

Take `CNC(=S)N/N=C(\C)c1ccc(N2CCOCC2)cc1`: the fold induction over control entry is “inactive”.

On to `O=c1c2c(nc3cc(-c4cccc(Cl)c4)[nH]n13)CCC2`, for which the fold induction over control entry is “inactive”.

For the compound `O=C(Nc1ccc2ccccc2c1)c1cnccn1`, the fold induction over control result was “inactive”.

Regarding `c1ccc(Nc2nc3ccccc3o2)cc1`, the fold induction over control result was “inactive”.

Take `NC(N)=N/N=C/c1ccc(OCc2ccc(Cl)cc2)cc1`: the fold induction over control result was “inactive”.

On to `Cn1cccc1/C=C1\Cc2ccccc2C1=O`, for which the fold induction over control result was “inactive”.

`COc1ccc(C(=O)/C=C/c2cccs2)c(OC(=O)c2cccc([N+](=O)[O-])c2)c1`: the fold induction over control result is “inactive”.

Consider `COc1ccc(/C=C\c2nc(=O)c3ccccc3o2)cc1`, for which the fold induction over control result was “inactive”.

For the compound `Cc1nc(SCc2ccc(Cl)cc2)ncc1C(=O)O`, the fold induction over control result was “inactive”.

On to `CC(=O)Nc1cc2nn(-c3ccccc3)nc2cc1Cl`, for which the fold induction over control result was “inactive”.

In the case of `CC(C)CC(=O)Nc1ccc2c(c1)oc1ccccc12`, the fold induction over control entry was “inactive”.

Turning to `COc1ccc(-[n+]2c(C)cc(/C=C3\Sc4ccccc4N3C)cc2C)cc1`, the fold induction over control entry was “inactive”.

`Cc1ccc(C2=NN3C(C2)c2ccccc2OC32C(=O)Nc3ccccc32)cc1` (configuration not stated): the fold induction over control entry is “inactive”.

As for `Cc1[nH]n(-c2ccccc2)c(=O)c1C=NC1CCCCC1`, the fold induction over control entry was “inactive”.

With `C=CCN=Cc1c(C)[nH]n(-c2ccccc2)c1=O`, the fold induction over control entry is “inactive”.

With `O=C(Nc1ccccc1O)c1ccc(Cl)cc1`, the fold induction over control entry is “inactive”.

For the compound `CCOC(=O)c1noc(C)c1C(=O)Nc1nccs1`, the fold induction over control result was “inactive”.

In the case of `COc1cccc(NC(=S)N(CCN(C)C)Cc2cccs2)c1`, the fold induction over control result was “inactive”.

As for `O=C(c1ccco1)n1c(=S)nc2ccccn21`, the fold induction over control result was “inactive”.

With `Cc1ccc(C(=O)CSc2nsc(C)c2C#N)cc1`, the fold induction over control entry was “inactive”.

For the compound `Cc1cccc2nc(=S)n(C(=O)c3ccco3)n12`, the fold induction over control result was “inactive”.

On to `CCOC1CS(=O)(=O)CC1OCC` (configuration not stated), for which the fold induction over control entry is “inactive”.

With `O=C(c1ccccc1)c1ccccc1C(=O)N1CCCC1`, the fold induction over control result is “inactive”.

Turning to `COc1ccc(N=c2sc3ccccc3n2C)cc1`, the fold induction over control entry was “inactive”.

In the case of `COc1ccc(N=C2C(=Nc3ccc(OC)cc3)N(c3ccccc3)C(=S)N2C(=O)c2ccc(Cl)cc2)cc1`, the fold induction over control entry was “inactive”.

In the case of `Cc1cccc(/C(N)=N/OC(=O)c2cccs2)c1`, the fold induction over control result is “inactive”.

`COc1cc(C2C(S(=O)(=O)c3ccccc3)CON2C)ccc1OCc1ccc(F)cc1` (configuration not stated): the fold induction over control result was “inactive”.

With `O=C(Oc1ccccc1/C=C\C(=O)c1cc2ccccc2o1)c1ccccc1`, the fold induction over control entry was “inactive”.

`Cn1c(SCc2ccc(C#N)cc2Cl)nc2ccccc21`: the fold induction over control result was “inactive”.

Turning to `COC(=O)c1ccc(COn2nnc3ccccc32)cc1`, the fold induction over control entry was “inactive”.

Regarding `c1ccc(C2=Nc3ccccc3SC2c2nc3ccccc3[nH]2)cc1` (configuration not stated), the fold induction over control result is “inactive”.

On to `c1ccc2nc3c(nc2c1)[nH]c1ccccc13`, for which the fold induction over control entry was “inactive”.

On to `CCCOc1ccc2c3c(c(=O)oc2c1OCCC)CCC3`, for which the fold induction over control result is “inactive”.

`COc1ccccc1-c1cc(C(=O)N2CCCCC2)no1`: the fold induction over control entry is “inactive”.

Consider `O=C(NCCN1CCOCC1)c1cc(-c2ccccc2)on1`, for which the fold induction over control entry was “inactive”.

On to `O=C(NCCCN1CCOCC1)c1cc(-c2ccccc2)on1`, for which the fold induction over control result was “inactive”.

For `O=C(Oc1ccc(-c2ccccc2)cc1)N1CCCCC1`, the fold induction over control entry is “inactive”.

Turning to `Cc1cccc(-c2cc3nc(C)cc(C)n3n2)c1`, the fold induction over control entry was “inactive”.

In the case of `CNc1nc(-c2ccccn2)nnc1-c1ccccc1`, the fold induction over control entry is “inactive”.

As to `CN1CCN(CC(=O)N2c3ccccc3C(C)(c3ccccc3)CC2(C)C)CC1` (configuration not stated), the fold induction over control result was “inactive”.

`Cc1cccc(-c2noc(-c3ccc(F)cc3)n2)c1`: the fold induction over control entry was “inactive”.

Take `O=C(CSc1nc(Nc2ccccc2)nc(N2CCOCC2)n1)Nc1ccccc1Cl`: the fold induction over control entry is “inactive”.

Turning to `O=C(Nc1ccc(N2CCCC2=O)cc1)c1cccc(F)c1`, the fold induction over control entry is “inactive”.

For `Cc1ccc(-c2cnc3cc(C)nn3c2)cc1`, the fold induction over control result is “inactive”.

`CCCc1cc(C(=O)Nc2cc(Br)ccc2O)no1`: the fold induction over control result was “inactive”.

Take `N#Cc1ncc(-c2ccc3c(c2)OCCOCCOCCOCCOCCO3)nc1C#N`: the fold induction over control result was “inactive”.
